# High-throughput results deposited in PubChem BioAssay by The Scripps Research Institute Molecular Screening Center.
# The full list was thinned out, with hits kept by preference.
# TTR transcr act: TTR transcription activation, primary screen. SH-SY5Y TTR promoter Gaussia luciferase, luminescence; 100% = recombinant luciferase protein wells. activation, % at 16.7 µM. 1.3% of 92,000 active. AID 1117267;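 active means activation above the mean of all tested compounds plus 3 SD, cut at about 9.5% in these data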;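 further: cells exposed to compounds for one day before reading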
# HuH7 TTR inh: HuH7 TTR transcription inhibition, counter-screen; shares compounds with TTR transcr act; HuH7 TTR promoter-Gaussia luciferase reporter, luminescence; inhibition, % at 16.7 µM; 4% of 1,100 active; AID 1117279;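 active means average inhibition above the solvent-only control wells' mean plus 3 SD, cut at about 15% in these data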;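 further: inhibitors lower well luminescence so higher value means more inhibition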
# TTR up confirm: confirmation of human transthyretin transcription activators; shares compounds with TTR transcr act; SHSY5Y TTR promoter Gaussia luciferase, luminescence; 100% = purified Lucia enzyme wells, no cells; activation, % at 16.7 µM; 1,100 tested, under 10 active;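 active means mean activation above a set limit taken from the earlier primary screen, cut at about 11% in these data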
# Numbers stand for hits; . = inactive.
SMILES,TTR transcr act,others
Cc1cc(C)cc(NC(=S)N2CCN(c3ccc(F)cc3)CC2)c1,.,
CCOc1ccccc1/C=C/c1cc(C(=O)O)c2ccccc2n1,35,HuH7 TTR inh=.;TTR up confirm=.
CC(=O)c1sc2nc(-c3ccc(C)cc3)c3c(c2c1N)CCCC3,.,
CC(C)(C)NC(=O)c1nn(Cc2ccccc2)c(=O)c2ccccc12,10,HuH7 TTR inh=.;TTR up confirm=.
CC(NC(=O)Cn1nc(C(F)(F)F)c2c1CCC2)c1ccccc1 (stereo not drawn),.,
C[C@H]1C=C(C(=O)NCc2nc3ccccc3[nH]2)O[C@@H](OCCCCO)C1,.,
CC[C@@H]1/C(=C/c2ccccc2)N2C(=O)C[C@@H](c3ccccc3)N=C2N1Cc1ccc(OC)cc1OC,.,
COc1ccccc1Cn1nc(C(=O)O)c2ccccc2c1=O,.,
c1ccc2cc3[nH]c(CNc4nc(N5CCOCC5)nc5c4ncn5-c4ccsc4)nc3cc2c1,.,
C/C(=N\Nc1cc(C)nc(-c2ccccc2)n1)c1cccc([N+](=O)[O-])c1,.,
CCSc1ccc([C@@H]2[C@H]3C(=O)N(C)C(=O)[C@H]3[C@]3(C(=O)OC)CCCCN23)cc1,.,
COC(=O)[C@@]1(OC(C)=O)CC(OC(C)=O)[C@H](OC(C)=O)[C@H](OC(C)=O)C1Br (stereo partly drawn),.,
Cc1ccccc1CNC1CCC12CCC(c1ccccc1)CC2 (stereo not drawn),.,
CC(C(=O)Nc1ccc(C#N)cc1)N(C)Cc1cccs1 (stereo not drawn),.,
COc1ccc2c3c1OC1CC(O)C=CC31CCN(C)C2 (stereo not drawn),12,HuH7 TTR inh=.;TTR up confirm=.
C/C(=N\Nc1ncc(Br)cn1)c1cccc([N+](=O)[O-])c1,14,HuH7 TTR inh=21;TTR up confirm=.
Cc1ccc(CC(=O)OCC(=O)NC2CCCC(C)C2C)cc1C (stereo not drawn),.,
CCOC(=O)[C@@H]1[C@H]2COc3ccc(Br)cc3[C@@H]2N2C(=O)N(c3ccc(Cl)cc3)C(=O)[C@@]12C,.,
O=C(NCC(c1ccco1)N1CCCC1)c1ccc(-n2cccn2)cc1 (stereo not drawn),.,
CCOC(=O)CCC(NC(=O)CCCCC(=O)NC(CCC(=O)OCC)C(=O)OCC)C(=O)OCC (stereo not drawn),.,
C[C@H]1[C@@H](OC(=O)N2CCN(c3ccccc3)CC2)CC[C@@]23CCCN2C(=O)CCC[C@@H]13,.,
Cc1ccc([C@H]2C[C@@H](O)[C@H](n3cc(-c4ccc(F)cc4)nn3)CN2C(=O)c2cccs2)cc1,11,HuH7 TTR inh=15;TTR up confirm=.
Cc1cccc(C)c1NC(=O)NN=C1CCCCC1,.,
Cc1ccc(CCNC(=O)C2CCC(CNc3c(N4CCCC4)c(=O)c3=O)CC2)cc1 (stereo not drawn),.,
Cc1ccccc1OCC(=O)NNC(=O)CCc1ccccc1,10,HuH7 TTR inh=.;TTR up confirm=.
SMILES,TTR transcr act,others
O=C(CCC(=O)Nc1cccnc1)Nc1cccnc1,.,
O=S(=O)(N[C@@H]1CCCC[C@H]1N1CCOCC1)c1ccc(Cl)cc1,.,
CCN(CC)c1ccc(/C=N/NC(=O)c2ccc([N+](=O)[O-])cc2)cc1,.,
CC(c1ccccc1C(O)(c1ccccc1)c1ccccc1)N(C)C (stereo not drawn),.,
COc1ccc(C(=O)Nc2cc(C(=O)O)cc(C(=O)O)c2)cc1Cl,.,
CC(C)C[C@H]1CNC(=S)N1C[C@H]1CCCN1C[C@H](CC(C)C)N1C[C@H](Cc2ccc(O)cc2)N(CCc2ccccc2)C1=S,.,
C[C@H]1[C@@H](NC(=O)C(c2ccccc2)c2ccccc2)CC[C@@]23CCCN2C(=O)CCC[C@@H]13,.,
COc1cc(/C=C(/C#N)C(=O)NC(C)c2ccccc2)cc(OC)c1O (stereo not drawn),.,
O=C(Cn1nc(C(F)(F)F)c2c1CCCC2)NCc1ccco1,14,HuH7 TTR inh=.;TTR up confirm=.
Cc1nc(CC(C)C)cc(C(=O)N2CCCC(Nc3ccc(C)c(C)c3)C2)n1 (stereo not drawn),.,
CCCCCNC(=O)c1cc(S(=O)(=O)N2CCCCC2)ccc1F,11,HuH7 TTR inh=.;TTR up confirm=.
C=CCN(C(=O)[C@@H](CCCC)[C@@H](O)c1ccc(C(C)=O)cc1)c1ccccc1,.,
O=S(=O)(NC1=NCCCCC1)c1cc(F)ccc1F,.,
CC(=O)c1sc2nc(C)cc(C)c2c1N,23,HuH7 TTR inh=.;TTR up confirm=.
COCC(=O)Nc1cc(OC)c(Cl)cc1OC,.,
COc1ccc(C(=O)O)c(O)c1,.,
Cc1ccc(C(C)C)c(O)c1,.,
CC(C)(CO)NC12CC3CC(CC(C3)C1)C2,.,
CCOc1ccc(-n2c(=O)cc(N3CCN(c4ccc(F)cc4)CC3)[nH]c2=O)cc1,.,
C[C@H]1[C@@H](OC(=O)Nc2cc(Cl)ccc2Cl)CC[C@@]23CCCN2C(=O)CCC[C@@H]13,.,
Cc1ccc(C(=O)N2CCCC(CCC(=O)N3CCN(c4ccccn4)CC3)C2)s1 (stereo not drawn),.,
O=C(NC(=O)c1ccccc1F)OCc1ccc(Cl)cc1Cl,20,HuH7 TTR inh=.;TTR up confirm=.
Cc1ccccc1OCC(=O)NNC(=S)NC(=O)c1ccco1,.,
COC(=O)[C@@]12CCCN1[C@H](c1ccc(-c3ccccc3)cc1)[C@H]1C(=O)N(C)C(=O)[C@H]12,.,
Cc1cc(C)n(-c2nc3ccccc3c(=O)n2OCCOc2ccccc2)n1,32,HuH7 TTR inh=.;TTR up confirm=.
SMILES,TTR transcr act,others
COc1ccc(CN2C(=O)c3cccnc3C2=O)cc1S(=O)(=O)NCc1ccc(C)cc1,.,
CC(C)(C)S(=O)N1Cc2cc(CO)cc(-c3ccccc3)c2[C@H]1CCO (stereo partly drawn),.,
CCOc1ccccc1Nc1nnc(SCC(=O)N(C)C2CCS(=O)(=O)C2)s1 (stereo not drawn),.,
CCOC(=O)/C(=C\c1ccc(C)cc1)NC(=O)c1ccccc1,.,
COc1ccc(/C=C(\C#N)C(=O)OCCNC(=O)c2ccncc2)cc1,.,
COc1ccc(-c2csc3nc(-c4cccnc4)nc(N4CCC(C(N)=O)CC4)c23)cc1OC,.,
CC1CCN(C(=S)c2cn(Cc3cccc(F)c3)c3ccccc23)CC1,10,HuH7 TTR inh=.;TTR up confirm=.
O=C(CN(Cc1ccc(Br)cc1)S(=O)(=O)c1ccccc1)NCc1ccccn1,22,HuH7 TTR inh=.;TTR up confirm=.
O=C(Nc1ccccc1F)O[C@@H]1CC[C@@]23CCCN2C(=O)CCC[C@H]3C1,.,
COc1ccc(-n2c(SCC(=O)Nc3nccs3)nc3c(c2=O)SCC3)cc1,.,
COC(=O)c1ccc2cn[nH]c2c1,.,
CCc1nccn1CC(=O)c1ccc(O)c(O)c1,.,
COc1ccc(NC(=O)CC2C(=O)NCCN2C(=O)Nc2ccc(C(F)(F)F)cc2)cc1 (stereo not drawn),.,
Cc1cc(C)c2c(N)c(C(=O)Nc3ncc(C)s3)sc2n1,.,
CCCc1nc2sc3c(c2c(=O)[nH]1)CCCC3,.,
CCCCCNC(=O)C(C)Sc1ccc(Cl)cc1 (stereo not drawn),.,
Cc1ccccc1OCCn1c(=S)[nH]c2ccccc21,.,
